Compound activity deposited in PubChem BioAssay by several laboratories.
dFosB act – activators of mouse delta FosB homodimer. actives 0.99% (n = 340,000). purified delta FosB, TAMRA-CDK5 oligo fluorescence polarization; percent of positive-control signal above neutral wells. activation, % at 25 µM. AID 493131. P13346;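 active = mean activation above about 17%, with every replicate also reaching it, limit read from the data, passing the limit was not always enough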
Target sequence (P13346 whole entry, looked up): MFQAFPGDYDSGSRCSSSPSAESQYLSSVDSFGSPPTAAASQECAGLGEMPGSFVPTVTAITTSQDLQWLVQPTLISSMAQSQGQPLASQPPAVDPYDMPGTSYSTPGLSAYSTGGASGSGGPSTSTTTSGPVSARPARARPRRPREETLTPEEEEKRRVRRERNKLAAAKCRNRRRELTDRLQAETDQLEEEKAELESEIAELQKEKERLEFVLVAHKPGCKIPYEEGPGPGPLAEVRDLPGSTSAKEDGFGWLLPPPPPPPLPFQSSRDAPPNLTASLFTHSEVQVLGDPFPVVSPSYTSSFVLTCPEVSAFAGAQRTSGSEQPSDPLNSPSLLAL
HSP90 inh – blocks HSP90-mediated luciferase refolding in reticulocyte lysate. Rabbit reticulocyte lysate, luciferase refolding luminescence, 3 h. actives 0.91% (n = 290,000). inhibition, % at 5.6 µM. AID 1789;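 active = inhibition above the screen-wide mean plus 3 SD, computed separately per campaign, cut at about 16% in these data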;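 also: 0% = DMSO wells and 100% = 60 µM geldanamycin wells; inhibitors lower the luminescence because luciferase stays unfolded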
Platelet DG rel – platelet dense granule release activity. inhibition, %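 (compounds screened at 7.5 µM in platelet-rich plasma)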. human platelet-rich plasma, SFLLRN dense granule ATP release, luminescence. actives 0.22% (n = 300,000);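 active = mean replicate score, as percent of positive control, at or above 50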
MPTP inh – blocks calcium-induced mitochondrial swelling | isolated mouse mitochondria, Ca2+ swelling absorbance, 30 min | inhibition, % at 10 µM | actives 1.4% (n = 360,000);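 active = inhibition of 50% or more, scaled per plate between neutral and stimulator controls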;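 also: 0% = DMSO wells given calcium and 100% = 1 mM EGTA wells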
HSF-1 act – increases HSF-1 driven luciferase reporter signal. actives 1.7% (n = 300,000). NIH3T3-HGL HSF-1 luciferase reporter, MG132, 8 h; 100% = twice DMSO control signal. activation, % at 9 µM;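 active = mean replicate activation of at least 50% with a set share of replicates each reaching 50%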;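 also: 0% = median of the neutral control wells and 100% = twice that signal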
HSF1 inh – HSF1 inhibition. NIH3T3-HGL HSE-luciferase, MG132-induced, luminescence 8 h; hits give low values. activity change, negative = inhibition, % at 7.5 µM (by protocol). actives 0.77% (n = 300,000);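 active = more than half of replicate wells show activity change below -50%, luminescence cut by over half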;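 also: luciferase reports HSF-1 transcriptional activity via heat shock element; 0% = median of DMSO wells and -100% = zero luminescence signal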
An asterisk follows results filed as active; ? = inconclusive; . = no result shown. The list is not random: actives were taken first. Their share in the collection is about 4.9%.

SMILES | dFosB act | HSP90 inh | Platelet DG rel | MPTP inh | HSF-1 act | HSF1 inh
COc1ccc(C(=O)NCCOc2ccccc2Cl)c(OC)c1OC | -3.7 | -0.1 | -3.4 | -0.3 | 53.9* | 56.5
COc1ccc(/C=C/C(=O)c2ccc(O)cc2)cc1CN1CCOCC1 | -12.6 | -0.8 | 11.0 | 0.2 | 34.5 | 22.8
O=C(CSc1nc2ccccc2o1)Nc1ccc(N2CCOCC2)cc1 | -5.5 | 5.9 | -3.7 | 29.5 | 9.9 | 1.9
CCOc1ccc(N(C(=O)c2ccccc2Cl)C2=NC(C)(C)CS2)cc1 | -9.5 | -1.8 | -14.4 | 0.6 | 51.2* | 18.2
COc1cc(C=O)ccc1OC(=O)c1ccc(C(C)C)cc1 | -19.3 | -1.9 | 9.5 | -5.2 | -93.0 | -91.2*
Cc1cc(C)c(C(O)c2ncc(-c3ccccc3Cl)[nH]2)c(C)c1 (stereo not drawn) | . | . | . | 0.7 | . | .
COc1ccc(Nc2nnc(Cc3ccc(Cl)cc3)c(=O)[nH]2)c(OC)c1 | 4.8 | 3.4 | -2.5 | 4.9 | -1.0 | 0.1
Nc1cccc(-c2nc3ccccc3s2)c1 | -1.8 | -2.8 | 20.6 | -1.7 | 28.2 | 11.4
CC1CCN(C(=O)C2CCC(=O)N(Cc3ccc(Cl)cc3)C2)CC1 (stereo not drawn) | -11.3 | -10.9 | -7.4 | -0.5 | -5.0 | 5.5
O=C(Nc1ccc(S(=O)(=O)Nc2nccs2)cc1)c1cnc(Cl)c(Cl)c1 | -6.9 | -2.3 | 6.5 | -0.6 | -8.6 | 6.5
CC(NC(=O)Cn1nc(C(=O)O)c2ccccc2c1=O)c1ccccc1 (stereo not drawn) | 1.1 | -0.3 | -15.3 | -1.9 | 52.4* | 25.3
Nc1nc(CCl)nc(Nc2ccc3ccccc3c2)n1 | -2.9 | 0.6 | -3.3 | 0.9 | 111.3* | 80.4
O=C(Cc1ccccc1)Nc1ccc(NC(=O)c2ccco2)cc1Cl | 6.0 | 9.1 | 4.1 | 0.2 | -62.8 | -56.3*
COc1ccc(/C=N/NC(=O)c2cccnc2)c(C(=O)O)c1OC | -5.8 | -0.9 | -1.1 | 2.8 | 72.6* | 29.2
Cc1nc(-c2ccccc2)sc1C(=O)O | -2.8 | 2.2 | 3.2 | -0.6 | 8.6 | 5.9
Cc1cc(S(=O)(=O)N2CCCC2)ccc1OCC(=O)NCc1ccccc1 | -7.5 | 4.1 | 1.8 | -0.4 | -83.1 | -77.2*
COc1cccc2[nH]c3c(N4CCc5ccccc5C4)ncnc3c12 | . | -3.7 | -5.9 | . | 59.9* | 42.6
O=C(N/N=C/c1c[nH]c2ccccc12)c1cccc(Cl)c1 | 0.4 | -2.5 | 3.5 | 1.1 | 34.5 | 18.7
CCOc1cc(CNc2ccc3c(c2)OCCO3)cc(Br)c1OC | -12.2 | 5.8 | 5.5 | 0.2 | -57.8 | -47.0
CS(=O)(=O)N(Cc1ccc(Cl)cc1)c1ccc(C(=O)NCCC2=CCCCC2)cc1 | 0.1 | 4.1 | 0.8 | -1.8 | 3.7 | 16.8
COC(=O)[C@@H]1Cc2c([nH]c3ccccc23)C(C)(C)N1C(=O)CCl | 4.2 | 0.1 | 3.9 | -1.0 | -59.0 | ?
O=c1[nH]c2ccccc2n2cnnc12 | 1.3 | -0.2 | 0.1 | -1.4 | -86.4 | -82.6*
COc1ccc(Cn2cc(CN(C)C3CN(Cc4cn(Cc5ccc(OC)cc5)nn4)S(=O)(=O)C3)nn2)cc1 (stereo not drawn) | . | . | . | -1.4 | . | .
O=C(NN1CCCCCC1)c1ccccc1F | 3.1 | . | . | -0.2 | . | .
COCCN(C(=O)Cc1ccc(S(=O)(=O)N2CCOCC2)s1)c1c(N)n(CC(C)C)c(=O)[nH]c1=O | -3.2 | . | . | 0.8 | . | .
SMILES | dFosB act | HSP90 inh | Platelet DG rel | MPTP inh | HSF-1 act | HSF1 inh
O=c1c2ccccc2nnn1CSc1ccccc1 | 3.0 | 12.4 | -6.1 | 4.7 | 85.7* | 43.7
Clc1c(-c2ccccc2)nnn1-c1ccccc1 | -0.4 | -3.1 | -14.9 | -0.7 | 75.4* | 40.8
Cc1ccccc1Oc1cc(NC(=O)Cn2cnc([N+](=O)[O-])c2)cc([N+](=O)[O-])c1 | 15.8 | 4.4 | 10.2 | 4.1 | 74.9* | 28.2
O=C(NC(=S)NC1C2CC3CC(C2)CC1C3)c1ccccc1 (stereo not drawn) | -8.0 | 3.3 | 1.2 | 0.5 | -66.0 | -57.7*
NC(=O)C1(Nc2ccc(-c3ccc(Br)cc3)cc2)CCCC1 | -11.6 | . | . | 0.4 | . | .
CCCCOC(=O)c1ccc(NC(=O)c2c(N)n(C)c(=O)[nH]c2=O)cc1 | . | . | -0.3 | . | -9.2 | -1.0
CC1(C(=O)Nc2ccc(Cl)c(Cl)c2)CCN1C(=O)Cc1cccc2ccccc12 (stereo not drawn) | . | . | . | 1.5 | . | .
COc1ccc(Cl)cc1C(=O)Nc1cccnc1Cl | -6.6 | 1.4 | 2.9 | 3.5 | 17.5 | 8.1
COc1ccccc1N1CCN(C(=O)c2ccc3c(c2)CCN3S(=O)(=O)c2ccccc2)CC1 | -11.4 | 3.9 | -12.0 | -0.9 | 20.5 | 31.6
O=C(NC(=S)Nc1cccnc1)c1cc2ccccc2o1 | -10.7 | -0.6 | 10.3 | -0.6 | 59.1* | 12.2
CCN(C(=O)c1ccc2c(SCC(=O)O)c3c(nc2c1)CCC3)c1cc(Cl)ccc1OC | -10.8 | -1.7 | 0.8 | -2.1 | -79.3 | -72.8*
Cc1ccc(N=C2S/C(=C\c3cn(CC(=O)O)c4ccccc34)C(=O)N2C)cc1 | -5.3 | -1.4 | -2.4 | 2.8 | -1.5 | -1.2
Cc1cc(-c2ccc(C(C)C)c(S(=O)(=O)N3CCC(C)CC3)c2)on1 | -11.3 | 2.4 | -2.4 | -0.3 | 38.2 | 21.9
Cc1nc(SCc2nc3ccc([N+](=O)[O-])cc3[nH]2)c2oc3ccccc3c2n1 | 4.2 | . | . | 33.2 | . | .
Cn1cc([N+](=O)[O-])c(C(=O)Nc2ccc(-c3nc4ccccc4[nH]3)cc2)n1 | -4.2 | 3.1 | 8.4 | 1.6 | 407.5* | 332.0
CCCCNC(=O)c1nc(C2CCN(S(=O)(=O)c3cccc(C(F)(F)F)c3)CC2)oc1-c1cccc(C(F)(F)F)c1 | . | . | . | 1.5 | . | .
Clc1cccc(Cl)c1CSc1nnc2ccccn12 | -16.5 | 3.8 | -13.9 | 0.3 | 22.2 | 18.7
CCOc1ccccc1C(=O)Nc1ccc(-n2nncc2C(C)(C)C)cc1 | 3.6 | -0.8 | 0.3 | 4.9 | 1.1 | 5.8
Cc1ccc(C)c(NC(=O)COc2coc(CN3CCc4ccccc4C3)cc2=O)c1 | -0.3 | . | 1.3 | -2.8 | -61.7 | -51.1*
Cc1nnc(SCC(=O)N(C)c2ccccc2)n1-n1cccc1 | -3.9 | . | 10.7 | -0.6 | -7.3 | -2.6
COc1ccc(OC)c(NC(=O)c2cccc(NC(=O)c3ccco3)c2)c1 | . | . | . | -0.9 | . | .
CCOC(=O)c1c(C)oc2c1cc(O)c1ccccc12 | -7.9 | 0.1 | 11.6 | 0.5 | 58.0* | 36.5
Cc1cc(OC(=O)c2ccccc2C(F)(F)F)c([N+](=O)[O-])c(=O)[nH]1 | -1.7 | 1.5 | -9.8 | -1.3 | -1.2 | -2.7
